In the library only some 12% were active in any assay of this set; here they are far more common.
Pf growth 96h – Primary qHTS for delayed death inhibitors of the malarial parasite plastid, 96 hour incubation; 320,000 compounds, 6.9% hits; P. falciparum luciferase reporter growth, 96 h; AID 504834, 2011; Potency, µM (top dose mostly 28.7 µM), without a hit: at the highest dose activity change, negative = inhibition, hits mostly inhibitors; further: on the % scale 0 is the no-effect control and ±100 the full control effect
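Parasite growth measured via integrated firefly luciferase reporter in P. falciparum. Infected erythrocytes at 2% hematocrit, 0.05% parasitemia final were treated 96 hours at 37 C under 5% CO2, and luminescence was read.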
SARS PLP yeast – qHTS of Yeast-based Assay for SARS-CoV PLP | Potency, µM (top dose mostly 32.9 µM), without a hit: at the highest dose activity, positive = growth rescue, usual class: activators | 330,000 compounds, 0.19% hits | S. cerevisiae expressing SARS-CoV PLpro, growth rescue; calls by dose curve; further: 0% is about no effect; nearly all actives have a fitted effect of over 55% in size
HCV inh – qHTS Assay for Inhibitors of Hepatitis C Virus (HCV); Huh7.5.1 HCVcc-Cre infection, luciferase reporter, 44 h; Potency, µM (series often up to 41.8 µM), without a hit: at the top dose activity change, negative = inhibition, usual class: inhibitors; 340,000 compounds, 3.4% hits; AID 651820, 2012; further: on the % scale 0 is the no-effect control and ±100 the full control effect
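Cells seeded at 1,000/well and cultured 4 h, then compounds added followed by HCVcc-Cre virus (~0.5 moi). After 44 h further culture, luciferase substrate was added, plates held 15 min at room temperature, and luminescence read for 15 sec.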
Pf growth 48h – Primary qHTS for delayed death inhibitors of the malarial parasite plastid, 48 hour incubation | P. falciparum luciferase growth in erythrocytes, 48 h | 310,000 compounds, 5.9% hits | Potency, µM (titrated, usually from 28.7 µM), inactives show at the top dose activity change, negative = inhibition, most hits filed as inhibitors; further: on the % scale 0 is the no-effect control and ±100 the full control effect
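Here the parasites carry a stable luciferase gene and grow inside erythrocytes in Albumax-based RPMI medium with compound for one erythrocytic cycle. Activity is scored as loss of luminescent signal.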
NS1 function inh – qHTS Assay for Inhibitors of Influenza NS1 Protein Function. Potency, µM (doses to about 46.1 µM), for the others: top-dose activity, positive = more growth. 270,000 compounds, 0.4% hits; calls by dose curve; further: actives are rising curves; nearly all actives have a fitted effect of over 50% in size
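Read-out: OD600 growth recovery of NS1-expressing budding yeast. Cells grown overnight at 30C in -URA glucose medium, washed, resuspended and diluted 1:100 in 2% galactose assay medium, pH 6.0. Same strain lacking NS1 served as positive control.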
AMA1-RON2 inh – qHTS for Inhibitors of AMA1-RON; Towards Development of Antimalarial Drug Lead: Primary Screen | Plasmodium falciparum AMA1 (3D7) - RON2 peptide interaction | AlphaScreen AMA1-biotinylated RON2 peptide binding | Potency, µM (doses to about 58.2 µM), without a hit: top-dose activity change, negative = inhibition, usual class: inhibitors | 360,000 compounds, 0.2% hits | AID 720542, 2013;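 further: 0% = vehicle wells and -100% = peptide control; nearly all actives have a fitted effect of over 45% in size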
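AMA1 (3D7) with his tag at 25 nM final met compounds first, then biotinylated RON2 peptide at 25 nM; detection used donor plus acceptor beads, 10 µg/mL apiece, read by AlphaScreen after 30 min at room temperature.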
An asterisk follows results filed as active; ? = inconclusive; · = not tested or not shown; [ ] = dose if it differs, or a comment. Unless noted, the call rests on the fitted dose curve; in most records, active means well fitted curve in the direction sought with a large enough effect; inconclusive means small, poorly fitted or top-dose-only effect, or another doubt; inactive means no such curve, though single readings can be large; an effect the other way counts as inactive or inconclusive. Potency means the concentration at half of the fitted maximal effect.

SMILES	Pf growth 96h	SARS PLP yeast	HCV inh	Pf growth 48h	NS1 function inh	AMA1-RON2 inh
NCC(O)(c1ccc(Cl)cc1)c1ccc(Cl)cc1	4.65µM*	-0.2%	?	?	4.9%	8.5%
COc1ccc(Cl)cc1NC(=O)Nc1ccc(C(=O)N2CCOCC2)cc1	-17.9%	3.3%	?	-1.9%	6.8%	3.2%
O=C(NC(NC(=O)c1ccccc1)C(=O)c1ccccc1)c1ccccc1	2.33µM*	22.5%	-2.9%	-18.5%	-0.9%	-2.4%
COc1ccc(NC(=O)CC2SC(=N)N(c3ccccc3)C2=O)c(OC)c1 (centres undefined)	15.7%	1.2%	2.1%	15.8%	·	-21.1%
Cc1ccc(NS(=O)(=O)c2ccc(Cl)c(NC(=S)NC(=O)C3CCCCC3)c2)cc1Cl	?	-21.1%	11.2µM*	?	11.3%	25.2%
CC(=O)N1CCN(c2nc(-c3ccco3)c3c(c2C#N)CC(C)(C)SC3)CC1	?	-8.4%	12.6µM*	?	16.3%	-21.6%
CCCOc1ccc(C(=O)CCC(=O)OCC(=O)N2CCN(S(=O)(=O)c3ccc(C)cc3C)CC2)cc1	·	·	15.0%	·	·	0.0%
Cc1oc(-c2ccccc2Cl)nc1CSCC(=O)NC1CC1	?	-0.5%	?	?	-21.7%	5.0%
Cc1ccc(C)c(NC(=O)C2CCCC2)c1	·	·	15.6%	·	·	-6.5%
CCOc1ccc(NC(=O)OCCN2CCN(CCc3ccccc3)C(C)C2)cc1 (centres undefined)	·	·	11.2µM*	·	·	-5.5%
CCn1c(CCNC(=O)c2cccs2)nnc1SCC(=O)Nc1nc(-c2ccccc2)cs1	?	8.0%	-23.0%	11.7µM*	-0.2%	-13.0%
O=C(c1ccccc1)C(O)c1ccccc1 (centres undefined)	9.53µM*	-1.3%	?	?	·	8.5%
CCc1ccc2nc(N=C(N)N)nc(C)c2c1	33.3%	-1.4%	5.01µM*	?	·	5.9%
Cc1ccc(S(=O)(=O)c2nnn3c2nc(N2CCOCC2)c2ccccc23)cc1C	?	-2.2%	10µM*	?	10.4%	-3.5%
Fc1ccc(NC(=S)Nc2cccnc2)cc1Cl	?	-3.1%	-12.6%	14.7µM*	-60.1%	19.5%
COCCCNC(=S)NNC(=O)c1ccccc1Br	55.4%[1.15 µM]	0.4%	-2.2%	1.0%	0.6%	46.1%
C=CCOc1ccc(C(=O)CC)cc1OC	-27.1%	-4.9%	?	11.4%	-2.0%	-8.6%
Cc1ccc(-c2nc(NC(=O)c3nn(C)cc3[N+](=O)[O-])sc2C)cc1C	·	13.9%	?	-6.6%	-1.1%	-20.7%
Cc1c(N=C2N=C(NC(=O)c3ccc(F)cc3)c3ccccc32)c(=O)n(-c2ccccc2)n1C	9.3%[5.75 µM]	1.2%	-10.3%	7.38µM*	-3.6%	-9.2%
O=C(CCn1cnc(-c2ccccc2)c1-c1ccccc1)N/N=C/c1ccc(O)cc1	-2.5%	8.4%	-11.7%	-15.2%	-11.7%	0.0%
CCOc1ccc(C(C)=O)cc1CSc1nc2nc(C)cc(C)n2n1	-21.0%	-0.1%	-26.9%	-17.2%	-2.0%	-4.8%
C#CC[N+](C)(C)C(C#Cc1ccccc1)CC=C (centres undefined)	5.86µM*	-4.7%	20.2%	9.28µM*	2.1%	4.6%
CCCSc1nc2cc(OC)c(OC)cc2c(=N)n1CCCN1CCOCC1	4.65µM*	-0.8%	11.2µM*	11.7µM*	·	-20.2%
O=S(=O)(c1ccc(Cl)cc1)N1CCCc2ccccc21	34.8%	-7.5%	?	-5.3%	-54.4%	33.1%
O=c1cc(-c2ccc(O)cc2)oc2cc(O[C@@H]3O[C@H](CO)[C@@H](O)[C@H](O)[C@H]3O[C@@H]3OC[C@](O)(CO)[C@H]3O)cc(O)c12	?	-9.7%	-1.0%[8.37 µM]	10.4µM*	-13.9%	11.2%
SMILES	Pf growth 96h	SARS PLP yeast	HCV inh	Pf growth 48h	NS1 function inh	AMA1-RON2 inh
C[C@@H]1CC=C[C@H]2[C@H]1C(=O)N(Cc1ccccc1)[C@H]2c1ccc2ccccc2c1	3.7µM*	-15.9%	16.6%[8.37 µM]	10.4µM*	-101.5%	0.9%
CC1(C)CC(NC(=O)C23CCC(C)(C2Br)C3(C)C)CC(C)(C)N1 (centres undefined)	-22.1%	0.6%	-13.4%	-19.9%	6.0%	-10.4%
O=S(=O)(c1ccc(Cl)c(NC(=S)N/N=C/c2ccc(O)cc2)c1)N1CCOCC1	3.29µM*	-6.4%	?	-27.2%	21.8%	0.2%
COc1ccc(C(=O)c2cn(CC(=O)Nc3cc(OC)cc(OC)c3)c3ccc(OC)cc3c2=O)cc1	-4.4%	-3.5%	·	-6.4%	·	·
CC[C@H](C)[C@H]1CNC(=S)N1CC1CCN(CCC(C)C)CC1	·	·	·	·	·	16.4%
O=C(CSc1nnc(COc2ccccc2)o1)N1CCCCC1	20.3%	1.6%	6.6%	-22.5%	-2.7%	-10.5%
O=C(NC1CCCC1)C(c1cccnc1)N(C(=O)c1csnn1)c1ccc(F)cc1 (centres undefined)	?	1.8%	10.7%	?	11.0%	-1.2%
COCCN(C(C)=O)c1nnc(-c2cnccn2)s1	2.33µM*	11.8%	3.4%	28.2%	-80.4%	-11.2%
NC(=O)COC(=O)C1c2ccccc2Oc2ccccc21	11.8%	-3.3%	3.7%	-1.6%	6.4%	-6.1%
CCN(CC)CC(C)(C)C(=O)/C=C/c1ccc(/C=C/C(=O)C(C)(C)CN(CC)CC)cc1	·	·	2.24µM*	·	·	14.6%
c1ccc(C[C@H]2CN=C(Nc3ccccc3)N2CCC2CCCC2)cc1	?	0.0%	?	?	·	4.1%
COc1ccc(NS(=O)CCCc2ccccc2)cc1 (centres undefined)	·	·	·	·	·	-14.6%
FC(F)Oc1ccc(NC(=S)NNc2ccnc3cc(Cl)ccc23)cc1	?	0.5%	3.98µM*	8.28µM*	·	48.0%
O=C(COC(=O)CNS(=O)(=O)c1ccc2ccccc2c1)Nc1ccccc1Sc1ccccc1	34.5%	1.4%	3.0%	3.8%	-1.4%	0.0%
COc1ccc(C=O)cc1OS(=O)(=O)c1ccc(NC(C)=O)cc1	?	4.2%	?	?	8.4%	1.1%
Cc1onc(-c2c(Cl)cccc2Cl)c1COC(=O)c1ccc([N+](=O)[O-])cc1	?	0.6%	-24.0%	?	5.9%	-25.4%
CC(=O)Nc1ccc(NC(=O)Nc2ccccc2)cc1	103.5%	1.5%	8.5%	98.3%	-0.3%	-4.9%
CN(C)C(=O)CCc1ccc2c3c([nH]c2c1)[C@]1(CCC2CCCC2)[C@@H](C(=O)N2CCOCC2)C[C@H](CC(=O)NCc2cccc(C(F)(F)F)c2)C(=O)N1CC3	·	2.5%	25.1µM*	·	·	-8.4%
